The text below walks through data of PubChem BioAssay (NCI).

Each structure is given as a SMILES string. This is part of a sample that, as a whole, favours compounds with a hit. Of some 83,000 tested, about 20% had one in any assay.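 48-hour exposure, single concentration, 96-well plates; percent growth endpoint where 0 means no net growth. Active: below 10.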 Unmarked numbers belong to inactive results. Activity calls are given as the source filed them.

The subject of this assay is HL-60(TB) leukemia. The assay can be described thus: NCI-60 one-dose screen, 48 h (100 = growth as untreated, 0 = no growth, -100 = all killed). The following applies: 10 µM unless noted.
On to `C[C@H]1[C@H](C)CC[C@]2(C(=O)NCCNCCN)CC[C@]3(C)C(=CC[C@@H]4[C@@]5(C)CCC(=O)C(C)(C)[C@@H]5CC[C@]43C)[C@H]12`, for which the growth was -58.5% (active).
Next, `NC(C(=O)O)C(O)c1ccc(OCc2ccccc2)c(OCc2ccccc2)c1` (stereo not drawn): 105%.
Next, `[O-]/[N+](=C\c1ccccc1)CC1(O)CCCCC1`: 98.5%.
